Reference: PubChem BioAssay (NCATS)
Inconclusive results are not listed. The source made the active and inactive calls. Calls follow the shape of the dose curve; as a rule, active = well fitted curve in the direction sought with a large enough effect; inconclusive = small, poorly fitted or top-dose-only effect, or another doubt; inactive = no such curve, though single readings can be large; an effect the other way counts as inactive or inconclusive.

Key:
[1] = molecular target: Luciferin 4-monooxygenase (Photinus pyralis) (UniProt P08659); test: Firefly luciferase counterscreen qHTS: Assay Interference Panel against the NCATS CANVASS Library (AID 1347363); also: series mostly up to about 57 µM
Chain of Luciferin 4-monooxygenase (Photinus pyralis) (P08659 whole entry, looked up): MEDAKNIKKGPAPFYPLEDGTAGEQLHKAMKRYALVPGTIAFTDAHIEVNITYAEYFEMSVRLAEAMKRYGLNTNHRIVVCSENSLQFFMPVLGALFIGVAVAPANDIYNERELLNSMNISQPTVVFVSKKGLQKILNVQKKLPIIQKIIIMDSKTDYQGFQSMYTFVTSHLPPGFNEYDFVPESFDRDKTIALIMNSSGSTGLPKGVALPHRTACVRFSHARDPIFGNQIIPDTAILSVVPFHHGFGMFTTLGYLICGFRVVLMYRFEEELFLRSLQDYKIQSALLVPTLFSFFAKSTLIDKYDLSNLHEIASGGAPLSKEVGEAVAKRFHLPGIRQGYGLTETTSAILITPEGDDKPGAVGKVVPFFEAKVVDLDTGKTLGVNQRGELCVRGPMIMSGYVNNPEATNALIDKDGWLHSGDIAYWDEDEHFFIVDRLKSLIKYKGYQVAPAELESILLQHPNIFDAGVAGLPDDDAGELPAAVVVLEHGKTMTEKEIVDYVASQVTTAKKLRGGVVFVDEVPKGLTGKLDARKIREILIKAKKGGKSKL
Method in brief: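 Luminescence inhibition readout: compounds (11-point qHTS) sat 15 min at room temperature with substrate mix (0.013 mM luciferin and ATP), then firefly luciferase was added and signal read 5 min later.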

[2] = KB-8-5-11 Cancer Cell Toxicity qHTS against the NCATS CANVASS Library (AID 1347364); also: nearly all actives have a fitted effect of over 75% in size
Method in brief: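 KB-8-5-11 cells, 500/well in DMEM + 10% FBS, given compounds in an 11-point series. Incubated 72 h at 37 °C. Viability by CellTiter-Glo luminescence. Confirmation also run with 1 uM tariquidar.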

[3] = KB-3-1 Cancer Cell Toxicity qHTS against the NCATS CANVASS Library (AID 1347366); also: series mostly up to about 46 µM; nearly all actives have a fitted effect of over 75% in size
Method in brief: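 KB-3-1 cells (500 cells/well) in DMEM + 10% FBS were treated with compounds for 72 hr at 37C, 5% CO2. Viability was read as CellTiter-Glo luminescence after 10 minutes at room temperature.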

[4] = qHTS for ATAD5 Agonist screened against the NCATS CANVASS Library (AID 1347367);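 also: luciferase reporter driven by ATAD5 which rises upon DNA damage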
Method in brief: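 HEK293T cells stably carrying an ATAD5-controlled luciferase reporter (2000 cells/well) attached for 5 hr, then received compounds in an 11-point series for 16hr at 37C. Luminescence was read after a 30 min room-temperature reagent step.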

[5] = G06 Cancer Cell Toxicity qHTS against the NCATS CANVASS Library (AID 1347368); also: nearly all actives have a fitted effect of over 60% in size
Method in brief: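 G06 dog glioma cells, 500 per well, exposed 72 hr at 37C, 5% CO2 to compounds in an 11-point series. Cytotoxicity read as ATP content by CellTiterGlo luminescence.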

[6] = MCF7 Cancer Cell Toxicity qHTS against the NCATS CANVASS Library (AID 1347369)
Method in brief: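 MCF7, 500 cells/well; cpds 11-pt qHTS; 72 hr, 37C/5% CO2; CellTiterGlo ATP luminescence.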

[7] = qHTS for ATAD5 Antagonist screened against the NCATS CANVASS Library (AID 1347370);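 also: HEK293T cells carrying an ATAD5 luciferase reporter co-treated with 10 µM 5-fluorouridine; series mostly up to about 46 µM; nearly all actives have a fitted effect of over 65% in size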
Method in brief: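 HEK293T cells with stably integrated ATAD5-luciferase reporter, 2000/well, 5 h attachment; compounds plus 10 µM 5-fluorouridine, 16 h at 37 °C. Luciferase luminescence read, with CellTiter-Fluor viability read first.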

[8] = J3T Cancer Cell Toxicity qHTS against the NCATS CANVASS Library (AID 1347371)
Method in brief: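 J3T dog glioma cells, 500 per well, treated 72 h at 37C with compounds (11-point qHTS); viability from ATP content by CellTiterGlo luminescence; bortezomib titration as control.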

[9] = molecular target: Nuclear receptor subfamily 1 group I member 3 (Homo sapiens) (UniProt Q14994); test: qHTS for Constitutive Androstane Receptor (CAR) Antagonist screened against the NCATS CANVASS Library (AID 1347372);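 also: cells stimulated with 50 nM CITCO agonist so inhibition reflects antagonism; series mostly up to about 46 µM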
Chain of Nuclear receptor subfamily 1 group I member 3 (Homo sapiens) (Q14994 whole entry, looked up): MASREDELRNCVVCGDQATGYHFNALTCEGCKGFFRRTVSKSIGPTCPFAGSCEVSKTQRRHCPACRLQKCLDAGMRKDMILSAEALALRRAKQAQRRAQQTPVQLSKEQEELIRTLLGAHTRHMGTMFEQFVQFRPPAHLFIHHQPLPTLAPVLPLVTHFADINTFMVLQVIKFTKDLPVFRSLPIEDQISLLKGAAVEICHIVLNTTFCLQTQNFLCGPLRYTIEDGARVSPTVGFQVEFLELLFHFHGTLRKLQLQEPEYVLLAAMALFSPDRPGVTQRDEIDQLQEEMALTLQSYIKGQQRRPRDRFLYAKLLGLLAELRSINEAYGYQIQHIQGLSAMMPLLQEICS
Method in brief: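 HepG2-CYP2B6-hCAR double-stable cells plated, 4hr attach; cpd pin-transferred; CITCO 50 nM final; 24hr 37C/5% CO2; CellTiter-Fluor 1hr (fluorescence), then ONE-Glo luminescence.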

[10] = molecular target: Nuclear receptor subfamily 1 group I member 3 (Homo sapiens) (UniProt Q14994); test: qHTS for Constitutive Androstane Receptor (CAR) Agonist screened against the NCATS CANVASS Library (AID 1347373);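 also: every well also contained 1.5 µM PK11195 alongside the test compound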
Method in brief: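 HepG2 cells stably carrying hCAR and a CYP2B6-2.2kb luciferase reporter, treated 24hr at 37C with compounds plus 1.5uM PK11195; activation by ONE-Glo luminescence, viability by CellTiter-Fluor.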

[11] = qHTS for Hypoxia signaling pathway (HIF-1) antagonists against the NCATS CANVASS Library (AID 1347374);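 also: HRE-bla ME-180 cells stimulated with cobalt chloride to stabilize HIF-1alpha; series mostly up to about 38 µM; nearly all actives have a fitted effect of over 60% in size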
Method in brief: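 HRE-bla ME-180 cells in medium with 0.5% dialyzed FBS received compounds (11-point series) plus CoCl2 (60 uM addition stock) for 17 hrs at 37C. Beta-lactamase activity read with CCF4 (405 nm ex, 460/530 nm em); CellTiter-Glo viability measured in same wells.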

[12] = qHTS for Hypoxia signaling pathway (HIF-1) agonists against the NCATS CANVASS Library (AID 1347375)
Method in brief: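 HRE-bla ME-180 cells (0.5% dialyzed FBS) were pre-incubated 5 hrs at 37C, then exposed to compounds in an 11-point series for 17 hrs. Read-out was CCF4-AM beta-lactamase FRET (460/530 nm emissions), with CellTiter-Glo viability in the same wells.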

[13] = 10-beta competent E. coli microbial cell viability qHTS against the NCATS CANVASS Library (AID 1347376); also: series mostly up to about 46 µM
Method in brief: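 10-beta competent E. coli (0.2 OD) were exposed overnight at 37C to compounds in an 11-point series. Viability was read as ATP-dependent BacTiter-Glo luminescence after 20 min at room temperature.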

[14] = DH5-alpha competent E. coli microbial cell viability qHTS against the NCATS CANVASS Library (AID 1347377); conditions: outcome: dose series up to 46.1 µM
Method in brief: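 DH5-alpha E. coli suspension was exposed to an 11-point compound series overnight at 37 °C. Viable cells quantified by ATP luminescence (BacTiter-Glo) after 20 min at room temperature.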

[15] = qHTS for Inflammasome Signaling Inhibitors: IL-1-beta AlphaLISA screen against the NCATS CANVASS Library (AID 1347379);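 also: human THP-1 cells primed with LPS then triggered with ATP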
Method in brief: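 THP-1 cells pretreated 1 hr with compound (up to 57.5 uM final), then stimulated with LPS (250 ng/mL final) and ATP (1.25 mM final). Secreted IL-1B measured by AlphaLISA after 16 hr; glyburide as positive control.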

[16] = Inflammasome Signaling qHTS Counterscreen: IL-1-beta AlphaLISA counterscreen against the NCATS CANVASS Library (AID 1347381);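 also: cell-free check with purified IL-1β in medium and no THP-1 cells; series mostly up to about 57 µM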
Method in brief: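 Cell-free interference check: compounds added to medium spiked with 4 pg purified IL-1β. Anti-IL-1β acceptor beads (6 ug/mL) with 0.6 nM biotinylated antibody added for 1 h at RT, then streptavidin donor beads (24 ug/mL) for 30 min in the dark. AlphaLISA read at 680/615 nm.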

[17] = qHTS for Activators of p53 Stress Response Pathway screened against the NCATS CANVASS Library (AID 1347388)
Method in brief: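 Beta-lactamase reporter driven by p53 response elements in HCT-116 cells, read as the 460 nm/530 nm emission ratio after CCF4 loading, following 16 h of exposure to an 11-point series. Cell viability was measured in the same wells by CellTiter-Glo luminescence.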

[18] = qHTS assay for small molecule disruptors of mitochondrial membrane potential screened against the NCATS CANVASS Library (AID 1347389); also: series mostly up to about 46 µM; nearly all actives have a fitted effect of over 60% in size
Method in brief: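 HepG2 cells (2,000/well) plated overnight, then exposed to compounds in 11-point qHTS series for 1 h at 37C before 30 min Mito-MPS dye; depolarization read as fall in red aggregate (590 nm) to green monomer (535 nm) fluorescence.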

[19] = Secretion counterscreen for inhibitors of the SERCaMP assay screened against the NCATS CANVASS Library (AID 1347390);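 also: light from luciferase secreted into medium read as a measure of general secretion; series mostly up to about 77 µM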
Method in brief: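 SH-SY5Y cells expressing constitutively secreted GLuc, 1000 cells/well, attached 4 h at 37C, then exposed to compounds (0.001 - 77 uM, 11-pnt series) for 20 h. Coelenterazine added; luminescence read to flag secretory-pathway interferers.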

[20] = qHTS for activators of dead-cell proteases activity screened against the NCATS CANVASS Library (AID 1347392);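 also: luminescence from protease leaking out of membrane-damaged cells cleaving impermeant substrate; rising signal means more cytotoxicity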
Method in brief: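 Compounds are pin-transferred onto attached HepG2 cells, giving 11 final concentrations. After 5 h at 37C, AAF-aminoluciferin reagent is added and luminescence is recorded at room temperature.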

Measured: Potency

COC(=O)C1=C2Nc3ccccc3[C@@]23CCN2CC(C(C)=O)C1C[C@H]23 (stereo not given in full)
inactive: all assays above

CNCCc1c[nH]c2ccccc12
inactive: all assays above

CNCCc1ccc(O)cc1
inactive: all assays above

CC[N@@+]1([O-])C[C@]2(C)CC[C@@H](O)[C@@]34C5C[C@H]6CC[C@@]5(C(C[C@H]23)C41)[C@H](O)[C@@]6(O)CO (stereo not given in full)
inactive: all assays above

CCC[C@H]1CC[C@H]2[C@H](C)CCC[C@H]2N1
inactive: all assays above

CC(=O)N[C@H]1CCN2CCC[C@H]12
inactive: all assays above

COc1ccc(C23Oc4cc(OC)cc(OC)c4[C@](O)([C@H](c4ccccc4)C2C(=O)NCCCCNC(=O)c2ccccc2)[C@@H]3O)cc1 (stereo not given in full)
inactive: all assays above
